Reference: PubChem BioAssay (NCATS)
Inconclusive results are not listed. Activity calls are given as the source filed them. Calls follow the shape of the dose curve; as a rule, active = well fitted curve in the direction sought with a large enough effect; inconclusive = small, poorly fitted or top-dose-only effect, or another doubt; inactive = no such curve, though single readings can be large; an effect the other way counts as inactive or inconclusive.

Legend:
[1] = qHTS to identify inhibitors of the type 1 interferon - major histocompatibility complex class I in skeletal muscle: primary screen against the NCATS Pharmaceutical Collection (AID 1347407);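 also: luminescence of HiBiT knocked into endogenous HLA-B as interferon-induced MHC class I level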; also: potency is read from the fitted curve at half-maximal effect
Procedure, shortened: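 Immortalized human myoblasts (C25cl48) with HiBiT knocked into endogenous HLA-B*08:01 were stimulated with 4.0 ng/ml IFN-beta and treated with compounds ([…] top 46 uM) for 24 hrs at 37 C. HiBiT lytic luminescence read.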

[2] = target: Protein phosphatase 1D (Homo sapiens) (UniProt O15297); experiment: RapidFire Mass Spectrometry qHTS Assay for Modulators of WT P53-Induced Phosphatase 1 (WIP1) (AID 1347424); also: series mostly up to about 63 µM
Protein phosphatase 1D (Homo sapiens), sequence (O15297 whole entry, looked up): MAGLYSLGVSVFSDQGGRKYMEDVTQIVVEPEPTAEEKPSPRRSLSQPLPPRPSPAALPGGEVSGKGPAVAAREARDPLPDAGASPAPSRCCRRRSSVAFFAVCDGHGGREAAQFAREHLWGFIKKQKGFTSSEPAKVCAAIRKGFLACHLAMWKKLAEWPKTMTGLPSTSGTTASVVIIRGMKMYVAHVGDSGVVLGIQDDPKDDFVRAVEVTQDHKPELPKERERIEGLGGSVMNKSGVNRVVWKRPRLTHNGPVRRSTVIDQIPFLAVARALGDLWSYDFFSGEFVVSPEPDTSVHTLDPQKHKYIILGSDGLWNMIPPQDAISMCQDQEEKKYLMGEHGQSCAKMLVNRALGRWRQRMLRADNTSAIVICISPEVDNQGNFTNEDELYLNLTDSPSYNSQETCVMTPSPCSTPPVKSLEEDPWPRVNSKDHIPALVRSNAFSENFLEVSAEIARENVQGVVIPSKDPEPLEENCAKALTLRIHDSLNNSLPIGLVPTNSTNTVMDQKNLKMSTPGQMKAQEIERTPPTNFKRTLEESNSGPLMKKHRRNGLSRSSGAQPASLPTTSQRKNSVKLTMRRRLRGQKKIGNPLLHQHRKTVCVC
Procedure, shortened: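 RapidFire MS readout of dephosphorylated VEPPL-S-QETFS product, with 1 uM isotope-labelled peptide standard. Reaction: 10 nM WIP1, 2 uM phosphopeptide substrate, 5 min, room temperature, after 1 h compound preincubation; stopped with 0.5% formic acid.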

[3] = target: Protein phosphatase 1D (Homo sapiens) (UniProt O15297); experiment: Rhodamine-PBP qHTS Assay for Modulators of WT P53-Induced Phosphatase 1 (WIP1) (AID 1347425)
Procedure, shortened: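 5 nM WIP1 + 10 uM Rh-PBP, 50 mM Tris pH 7.5, 30 mM MgCl2, 1 mM TCEP, 0.1 mM EGTA, BSA; cpds pinned, 1 hr RT; + 10 uM phosphopeptide; fluorescence 1-min reads x 11 min; delta = f1 - f0.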

[4] = Primary qHTS for inhibitors of La Crosse Virus (LACV) - induced cell death in SH-SY5Y cells (AID 1508616);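 also: top concentration of the series differs between compounds; higher means more rescue of cells from virus-induced death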
Procedure, shortened: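 SH-SY5Y, 6000 cells/well; cpd via pin tool in DMSO; LACV 0.01 MOI; 6 d 37C 5% CO2; ATPLite, 5 min RT; luminescence normalized to ±virus DMSO controls.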

[5] = target: Calcium and integrin-binding protein 1 (Homo sapiens) (UniProt Q99828); experiment: Primary qHTS for Identification of Calcium Integrin Binding Protein 1 (CIB1) Competitor (AID 1508620);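 also: GST tagged CIB1 binding a fluorescein labelled alphaIIb integrin peptide tracer; top concentration of the series differs between compounds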
Calcium and integrin-binding protein 1 (Homo sapiens), sequence (Q99828 whole entry, looked up): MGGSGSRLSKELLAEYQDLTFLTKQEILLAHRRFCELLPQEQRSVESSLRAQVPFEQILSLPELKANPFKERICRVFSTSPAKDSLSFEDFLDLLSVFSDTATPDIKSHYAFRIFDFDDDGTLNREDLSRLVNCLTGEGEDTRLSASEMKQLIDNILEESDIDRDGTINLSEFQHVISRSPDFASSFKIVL
Procedure, shortened: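 Fluorescence polarization competition: GST-tagged CIB1 (1 uM final) preincubated with compound 15 min at room temperature, then FITC-labelled alphaIIb peptide (100 nM final) added. After 15 min at room temperature, polarization read at Ex 480/Em 540.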

[6] = Counterscreen qHTS for small molecule stabilizers of the endoplasmic reticulum resident proteome: GLuc-NoTag assay (AID 1508627); also: series mostly up to about 76 µM
Procedure, shortened: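 Counterscreen line: SH-SY5Y-GLuc-NoTag. Seed, 5 h; compound, 19 h; thapsigargin 100 nM, 4 h; 37C/5% CO2. Readout: secreted GLuc luminescence, coelenterazine 0.07x final, no lysis.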

[7] = Confirmatory qHTS for small molecule stabilizers of the endoplasmic reticulum resident proteome: Secreted ER Calcium Modulated Protein (SERCaMP) assay (AID 1508628); also: nearly all actives have a fitted effect of over 40% in size; also: potency is read from the fitted curve at half-maximal effect
Procedure, shortened: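 Reporter secretion upon ER calcium depletion (100 nM thapsigargin, 4 h, 37C) is measured as medium luminescence with coelenterazine, after 16 h compound pretreatment of SH-SY5Y-GLuc-SERCaMP cells; primary at three concentrations up to 38.3 uM, follow-up at 11 (up to 76.6 uM).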

[8] = qHTS to identify inhibitors of the type 1 interferon - major histocompatibility complex class I in skeletal muscle: primary screen against the NCATS Mechanism Interrogation Plate v5.0 (MIPE) Libary (AID 1347411); also: nearly all actives have a fitted effect of over 65% in size; also: potency is read from the fitted curve at half-maximal effect
Procedure, shortened: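 Seed engineered human myoblasts (HLA-B HiBit) in medium without dexamethasone containing 4 ng/ml IFN-beta; after 1 hr add compound titrations (top 46 uM final). Incubate 24 hrs at 37 C, lyse 10 min with HiBiT reagent, read luminescence.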

[9] = qHTS for inhibitors of adenylyl cyclases using a fission yeast platform: a pilot screen against the NCATS LOPAC library (AID 1347410)
Procedure, shortened: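 S. pombe CHP2027 (AC9-GNAS-PDE4D2) carrying PKA-repressed fbp1-GFP, incubated 18 h at 30C in EMM with LOPAC compounds at up to 57 uM. GFP gain-of-signal read by laser scanning cytometry; DMSO negative control.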

[10] = Validation qHTS assay for inhibitors of Activation Induced Cytidine Deaminase (AID): UDG Counterscreen signal (AID 1347427)
Procedure, shortened: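 Fluorescence at 560 nm excitation, 665 nm emission reports UDG signal after 250 mM NaOH (2x) addition and 30 min. Enzymes (AID 1 uM, UDG 2 U/mL, at 4/3x) preincubated 10 min with compound, then 4 h with 4x 250 nM DJC20/DJC23 substrate at room temperature.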

[11] = target: Single-stranded DNA cytosine deaminase (Homo sapiens) (UniProt Q9GZX7); experiment: Validation qHTS assay for inhibitors of Activation Induced Cytidine Deaminase (AID): AID signal (AID 1347429)
Single-stranded DNA cytosine deaminase (Homo sapiens), sequence (Q9GZX7 whole entry, looked up): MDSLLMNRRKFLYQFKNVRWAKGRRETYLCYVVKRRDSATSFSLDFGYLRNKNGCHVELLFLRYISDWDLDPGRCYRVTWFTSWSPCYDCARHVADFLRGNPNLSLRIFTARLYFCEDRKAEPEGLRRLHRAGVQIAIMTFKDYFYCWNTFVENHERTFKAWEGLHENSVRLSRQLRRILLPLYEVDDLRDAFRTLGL
Procedure, shortened: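 Steps: dispense AID with UDG; pin-transfer compound up to 114 uM final; add DJC20/DJC23 substrate and hold 4 hr at room temperature; add NaOH, hold 30 min; read FRET signal (540/590 nm).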

[12] = target: Calcium and integrin-binding protein 1 (Homo sapiens) (UniProt Q99828); experiment: Validation qHTS for Identification of Calcium Integrin Binding protein 1 (CIB1) Competitor (AID 1508618)
Procedure, shortened: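 Displacement of FITC-alphaIIb peptide (100 nM) from CIB1-GST (1 uM) is monitored by polarization in quantitative HTS format; buffer carries 5 mM CaCl2 and 125 mM NaCl at pH 7.4, incubations are at room temperature.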

[13] = target: Calcium and integrin-binding protein 1 (Homo sapiens) (UniProt Q99828); experiment: Confirmatory qHTS for Identification of Calcium Integrin Binding Protein 1 (CIB1) Competitor (AID 1508617); also: nearly all actives have a fitted effect of over 65% in size
Procedure, shortened: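 Confirmatory qHTS measures displacement of a FITC-alphaIIb peptide (100 nM) from CIB1-GST (1 uM) by fluorescence polarization. Calcium-containing HEPES buffer, pH 7.4; two 15 min room-temperature incubations.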

Measured: Potency

COc1ccccc1OCC(O)COC(N)=O (stereo not given)
inactive: [1] | [2] | [3] | [4] | [5]

CCn1cc(C(=O)O)c(=O)c2cc(F)c(N3CCNCC3)nc21
inactive: [1] | [3] | [4] | [5] | [6] | [7]

CC(C)OC(=O)C(C(=O)OC(C)C)=C1SC=CS1
inactive: [8] | [2] | [3] | [4]

C[C@@H](NCCCc1cccc(C(F)(F)F)c1)c1cccc2ccccc12
inactive: [2] | [3] | [4] | [5]
active: [1] 26.4 µM

O=c1cc(O)c(Cl)c[nH]1
inactive: [8] | [2] | [3] | [4] | [5]

NNC(=O)c1ccncc1
inactive: [1] | [2] | [3] | [4] | [5]

NC(N)=NC(N)=NCCc1ccccc1
inactive: [8] | [2] | [3] | [4] | [5]

CO[C@@H]1[C@@H](OC(N)=O)[C@@H](O)[C@H](Oc2ccc3c(O)c(NC(=O)c4ccc(O)c(CC=C(C)C)c4)c(=O)oc3c2C)OC1(C)C
inactive: [1] | [3] | [4] | [5]
active: [7] 35.5 µM

O=NN(CCCl)C(=O)NC1CCCCC1
inactive: [1] | [3] | [4]

CC(C)(C)C(=O)OCOP(=O)(COCCn1cnc2c(N)ncnc21)OCOC(=O)C(C)(C)C
inactive: [1] | [3] | [5]

CCC(=O)O[C@]1(C(=O)CCl)[C@@H](C)C[C@H]2[C@@H]3CCC4=CC(=O)C=C[C@]4(C)[C@@]3(F)[C@@H](O)C[C@@]21C
inactive: [8] | [2] | [3] | [4]

Cc1ccnc2c1NC(=O)c1cccnc1N2C1CC1
inactive: [1] | [3] | [4] | [5]

CCc1c2c(nc3ccc(OC(=O)N4CCC(N5CCCCC5)CC4)cc13)-c1cc3c(c(=O)n1C2)COC(=O)[C@]3(O)CC
inactive: [2] | [3]

COc1ncnc(NS(=O)(=O)c2ccc(N)cc2)c1OC
inactive: [1] | [3] | [4] | [5]

C[C@@H]1C[C@H]2[C@@H]3CCC4=CC(=O)C=C[C@]4(C)[C@@]3(Cl)[C@@H](O)C[C@]2(C)[C@@]1(OC(=O)c1ccco1)C(=O)CCl
inactive: [1] | [3] | [4] | [5]

CN1CCN(c2c(F)cc3c(=O)c(C(=O)O)cn4c3c2OCN4C)CC1
inactive: [1] | [3] | [4] | [5]

O=C(N[C@H](CO)[C@H](O)c1ccc([N+](=O)[O-])cc1)C(Cl)Cl
inactive: [1] | [3] | [4] | [5]

CCC(=O)O[C@]1(C(=O)SCF)[C@H](C)C[C@H]2[C@@H]3C[C@H](F)C4=CC(=O)C=C[C@]4(C)[C@@]3(F)[C@@H](O)C[C@@]21C
inactive: [8] | [2] | [3] | [4] | [5]

COc1cccc(N(C)C(=S)Oc2ccc3c(c2)CCCC3)n1
inactive: [1] | [3] | [4]

N=C(N)c1ccc(OCCCCCOc2ccc(C(=N)N)cc2)cc1
inactive: [2] | [3]

O=c1oc2c(O)c(O)cc3c(=O)oc4c(O)c(O)cc1c4c23
inactive: [1] | [2] | [3] | [4] | [5]

COc1cc2nc(N3CCCN(C)CC3)nc(NC3CCN(Cc4ccccc4)CC3)c2cc1OC
inactive: [9] | [10] | [11] | [12] | [5]

CC(=O)CC(c1ccccc1)c1c(O)c2ccccc2oc1=O (stereo not given)
inactive: [2] | [3] | [4] | [5]
active: [8] 13.1 µM

Cc1c(-c2ccc(O)cc2)n(Cc2ccc(OCCN3CCCCCC3)cc2)c2ccc(O)cc12
inactive: [2] | [3]

CC[C@H](NC(C)C)[C@H](O)c1ccc(O)c2[nH]c(=O)ccc12
inactive: [1] | [3] | [4]

CC(=O)[C@H]1CC[C@H]2[C@@H]3CC=C4C[C@@H](O)CC[C@]4(C)[C@H]3CC[C@]12C
inactive: [8] | [3] | [4] | [5]

CC(N)C12CC3CC(CC(C3)C1)C2 (stereo not given)
inactive: [8] | [2] | [3] | [4] | [5]

NS(=O)(=O)c1cc2c(cc1Cl)NC(C(Cl)Cl)NS2(=O)=O (stereo not given)
inactive: [8] | [2] | [3] | [4] | [5]

CC(=O)[C@H]1CC[C@H]2[C@@H]3CCC4=CC(=O)CC[C@]4(C)[C@H]3CC[C@]12C
inactive: [10] | [11] | [12]

CO[C@@]12[C@H](COC(N)=O)C3=C(C(=O)C(C)=C(N)C3=O)N1C[C@@H]1N[C@@H]12
inactive: [13]

N[C@@H](Cc1ccc(O)c(O)c1)C(=O)O
inactive: [12]

CNCC[C@H](Oc1cccc2ccccc12)c1cccs1
inactive: [6] | [7]

CN1CCCC(n2nc(Cc3ccc(Cl)cc3)c3ccccc3c2=O)CC1 (stereo not given)
inactive: [6]
active: [7] 20 µM
